In the library only some 3.5% were active in any assay of this set; here they are far more common.
BoNT A protease: blocks Botulinum neurotoxin A light chain protease. multiplex microsphere protease substrate cleavage, flow cytometry. inhibition, % at 10 µM. 360,000 compounds, 0.17% hits. AID 588499; further: plate controls were buffer without enzyme for full effect and enzyme alone for no effect
BoNT-F LC inh: inhibitors of Botulinum neurotoxin F light chain protease; Multiplex microsphere protease cleavage assay, flow cytometry; inhibition, % at 10 µM; 360,000 compounds, 0.22% hits; AID 588497; in the data active means inhibition above about 35%, passing the limit was not always enough; inconclusive means no clear call, values can overlap the other calls; further: plate controls were buffer without enzyme for full effect and enzyme alone for no effect
Anthrax LF inh2: anthrax lethal factor protease inhibition. 360,000 compounds, 0.12% hits. AID 588501. inhibition, % at 10 µM. multiplex microsphere protease cleavage assay, LF; further: plate controls were buffer without enzyme for full effect and enzyme alone for no effect
Target sequence (P15917 whole entry, looked up): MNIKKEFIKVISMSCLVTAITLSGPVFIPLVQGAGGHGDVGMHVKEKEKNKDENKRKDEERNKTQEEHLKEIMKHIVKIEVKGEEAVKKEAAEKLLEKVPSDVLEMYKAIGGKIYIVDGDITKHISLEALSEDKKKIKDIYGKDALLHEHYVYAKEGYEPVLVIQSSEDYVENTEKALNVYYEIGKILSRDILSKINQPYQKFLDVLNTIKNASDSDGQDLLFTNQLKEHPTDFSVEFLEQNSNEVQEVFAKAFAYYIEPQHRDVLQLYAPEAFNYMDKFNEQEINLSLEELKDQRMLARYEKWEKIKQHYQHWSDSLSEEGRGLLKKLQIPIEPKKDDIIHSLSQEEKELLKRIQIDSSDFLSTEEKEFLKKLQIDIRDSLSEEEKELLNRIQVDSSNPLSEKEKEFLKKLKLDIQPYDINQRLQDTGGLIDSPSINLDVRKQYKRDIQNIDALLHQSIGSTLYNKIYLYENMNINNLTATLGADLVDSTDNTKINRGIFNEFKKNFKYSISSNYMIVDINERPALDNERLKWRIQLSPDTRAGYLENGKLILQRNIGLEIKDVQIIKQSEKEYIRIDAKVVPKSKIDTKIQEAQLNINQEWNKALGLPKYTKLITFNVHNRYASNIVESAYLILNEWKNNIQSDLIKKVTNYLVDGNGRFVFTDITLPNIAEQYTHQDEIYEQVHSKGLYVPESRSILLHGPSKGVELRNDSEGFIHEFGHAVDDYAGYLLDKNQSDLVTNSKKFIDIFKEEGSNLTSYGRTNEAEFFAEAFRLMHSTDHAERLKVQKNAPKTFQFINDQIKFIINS
Autofluor counter: counter-screen for toxin protease inhibitors: compound fluorescence | fluorescence intensity (concentration not given with the values) | compound autofluorescence counterscreen, microsphere flow cytometry; hits give high values | AID 624483 | 360,000 compounds, 3.1% hits; in the data active means fluorescence intensity above about 16000; inconclusive means no clear call, values can overlap the other calls
* marks the source's active call; other numbers are inactive results. Unless noted, no stated cut-off is given here; in the data, active means inhibition above about 30%; inconclusive means no clear call, values can overlap the other calls; inactive means below that.

`CC1CC(C)CN(S(=O)(=O)c2cccc3cccnc23)C1` (configuration not stated) gave BoNT A protease 0, BoNT-F LC inh -1, Anthrax LF inh2 -8 and Autofluor counter 5921.
For CCC(=NCCc1c[nH]c2ccccc12)c1c(O)n(C)c(=O)n(C)c1=O the results were BoNT A protease 0, BoNT-F LC inh 2, Anthrax LF inh2 0 and Autofluor counter 22284*.
COC(=O)c1ccccc1NC(=O)CSc1nc(Nc2ccccc2)nc(N2CCOCC2)n1 was read as BoNT A protease -4, BoNT-F LC inh -4, Anthrax LF inh2 2 and Autofluor counter 5157.
For CN(C(=O)Nc1ccc(Cl)cc1)c1c2c(nn1C)CCCC2 the results were BoNT A protease inconclusive, BoNT-F LC inh -6, Anthrax LF inh2 -3 and Autofluor counter 23809*.
`O=C(c1ccco1)c1cc2c(ccc3ccccc32)oc1=O` gave BoNT A protease 3, BoNT-F LC inh 3, Anthrax LF inh2 3 and Autofluor counter 22410*.
Screening CCC(C)(C(=O)NC1CCCC1)N(C(=O)Cc1cccs1)c1c(C)n(C)n(-c2ccccc2)c1=O (configuration not stated) returned BoNT A protease 1, BoNT-F LC inh 0, Anthrax LF inh2 3 and Autofluor counter 4055.
For Cc1cc(/C=C(\C#N)c2nc3ccccc3[nH]2)c(C)n1C the results were BoNT A protease -1, BoNT-F LC inh -12, Anthrax LF inh2 -5 and Autofluor counter 2731.
Screening COc1cc(C(=O)NCC(c2ccco2)N2CCCC2)ccc1OCc1c(C)noc1C (configuration not stated) returned BoNT A protease -2, BoNT-F LC inh -3, Anthrax LF inh2 -2 and Autofluor counter 23986*.
For O=C(c1cccc(Br)c1)N1CCCC1 the results were BoNT A protease inconclusive, BoNT-F LC inh 1, Anthrax LF inh2 0 and Autofluor counter 23116*.
For COCCN1CSC(=S)N(Cc2ccco2)C1 the results were BoNT A protease 4, BoNT-F LC inh 6, Anthrax LF inh2 0 and Autofluor counter 21084*.
CC(C)(C)c1cc(NS(=O)(=O)c2ccc3c(c2)OCCO3)on1 was read as BoNT A protease 7, BoNT-F LC inh 10, Anthrax LF inh2 3 and Autofluor counter 13966.
Screening Cc1ccn2c(NCc3ccc4c(c3)OCO4)c(-c3ccc(O)cc3)nc2c1 returned BoNT A protease -4, BoNT-F LC inh -7, Anthrax LF inh2 -4 and Autofluor counter 17253*.
`COc1ccc(C)cc1N(CC(=O)N1CCCC1)S(C)(=O)=O` gave BoNT A protease -1, BoNT-F LC inh 5, Anthrax LF inh2 -10 and Autofluor counter 3853.
CCC(C(=O)Nc1cccc(S(=O)(=O)N(C)c2ccccc2)c1)c1ccccc1 (configuration not stated) was read as BoNT A protease 0, BoNT-F LC inh -4, Anthrax LF inh2 -6 and Autofluor counter 5948.
`CCOC(=O)C1=C(N)Oc2cc(C)oc(=O)c2C12C(=O)N1c3c(cccc32)C(C)=CC1(C)C` (configuration not stated) gave BoNT A protease 3, BoNT-F LC inh 2, Anthrax LF inh2 -8 and Autofluor counter 21518*.
Screening CCOc1ccccc1NC(=O)c1ccccc1-c1ccccc1 returned BoNT A protease 2, BoNT-F LC inh inconclusive, Anthrax LF inh2 1 and Autofluor counter 4073.
Screening O=C(CSc1nnc(-c2cccs2)n1-c1ccccc1)N1CCOCC1 returned BoNT A protease 0, BoNT-F LC inh 9, Anthrax LF inh2 -2 and Autofluor counter 4043.
For Fc1ccc2c(c1)C1C=CCC1C(c1cc3c(cc1Br)OCO3)N2 (configuration not stated) the results were BoNT A protease inconclusive, BoNT-F LC inh 6, Anthrax LF inh2 -9 and Autofluor counter 19890*.
COc1cccc(-c2nnc3n2N=C(c2cccc(Br)c2)CS3)c1 was read as BoNT A protease inconclusive, BoNT-F LC inh -5, Anthrax LF inh2 0 and Autofluor counter 20881*.
`COc1ccc(N2CCN(CC(=O)Nc3c(C)cc(C)cc3C)CC2)cc1` gave BoNT A protease -2, BoNT-F LC inh -2, Anthrax LF inh2 3 and Autofluor counter 17139*.
Screening CC(C)CNC(=O)C(=O)NC1CCCC1 returned BoNT A protease 0, BoNT-F LC inh -6, Anthrax LF inh2 -3 and Autofluor counter 3146.
O=C(NC1CCCC1)c1ccc(CS(=O)(=O)Cc2ccccc2F)o1 was read as BoNT A protease 0, BoNT-F LC inh 0, Anthrax LF inh2 -2 and Autofluor counter 5803.
COc1cccc(CN(CC2CCCO2)S(=O)(=O)c2ccc(S(=O)(=O)N(C)C)cc2)c1 (configuration not stated) was read as BoNT A protease 2, BoNT-F LC inh 1, Anthrax LF inh2 -2 and Autofluor counter 22709*.
`Cc1ccc2cc(CN(Cc3nnnn3C3CCCC3)C3CCCCC3)c(=O)[nH]c2c1C` gave BoNT A protease 3, BoNT-F LC inh 26, Anthrax LF inh2 2 and Autofluor counter 5570.
Screening Cc1nnc(N2CCCC(C(=O)NCc3ccc(OC(C)C)cc3)C2)c2nn(-c3ccccc3)c(C)c12 (configuration not stated) returned BoNT A protease -11, BoNT-F LC inh 13, Anthrax LF inh2 -4 and Autofluor counter 24028*.
Screening O=C(NCc1ccccn1)c1cc(S(=O)(=O)N2CCCCC2)ccc1Cl returned BoNT A protease 4, BoNT-F LC inh inconclusive, Anthrax LF inh2 0 and Autofluor counter 5008.
For O=C(Nc1ccc2c(c1)OCO2)N1CCN(c2ncccn2)CC1 the results were BoNT A protease 1, BoNT-F LC inh 2, Anthrax LF inh2 0 and Autofluor counter 22918*.
For Cc1ccc(OCC(=O)NNC(=O)CCC(=O)NCc2ccccc2)cc1 the results were BoNT A protease 1, BoNT-F LC inh 1, Anthrax LF inh2 -1 and Autofluor counter 22071*.
Screening FC(F)(F)c1cccc(N2CCN(Cc3cccnc3)CC2)c1 returned BoNT A protease 1, BoNT-F LC inh 4, Anthrax LF inh2 -1 and Autofluor counter 16207*.
Screening CCC1CCCCN1CCCNC(=O)COc1cc(=O)n(C)c2ccccc12 (configuration not stated) returned BoNT A protease -1, BoNT-F LC inh -2, Anthrax LF inh2 0 and Autofluor counter 20141*.
`CCCCNc1nc(N(C)c2ccccc2)nc(-n2ccnc2)n1` gave BoNT A protease -1, BoNT-F LC inh -3, Anthrax LF inh2 -4 and Autofluor counter 23497*.
COc1cccc(NC(=O)CSc2nc3ccccc3c(=O)n2CCCC(=O)N2CCCC2)c1 was read as BoNT A protease inconclusive, BoNT-F LC inh 1, Anthrax LF inh2 -3 and Autofluor counter 23337*.
O=C(COc1c(Br)cc(Br)cc1Br)N/N=C/c1ccco1 was read as BoNT A protease 0, BoNT-F LC inh 0, Anthrax LF inh2 3 and Autofluor counter 6088.
Screening O=C(Cn1cc(S(=O)(=O)Cc2ccccc2F)c2ccccc21)N1CCOCC1 returned BoNT A protease 0, BoNT-F LC inh -1, Anthrax LF inh2 -4 and Autofluor counter 5586.
`COc1ccc(NC(=O)c2ccccc2SC)c(OC)c1` gave BoNT A protease 0, BoNT-F LC inh -2, Anthrax LF inh2 -5 and Autofluor counter 3872.

Screening data as filed in PubChem BioAssay.
